Measurements from PMC5515408, “Sequence-specific DNA binding by MYC/MAX to low-affinity non-E-box motifs”.
In all, about 4,500 sequences were measured (“log2 normalized fluorescence”: median about -0.34, highest 2% from about 3.3 on). The full list was thinned out, with the highest values kept by preference.

These sequences were tested against MAX:MAX (p21) (human, UniProt P61244-2 1-151) (assay: protein-binding microarray (anti-MAX antibody); PBM: 15 mM Tris-HCl pH 7.5, 100 mM KCl, 0.075% NP40, 7.5 mM beta-mercaptoethanol, 375 ng/ul BSA, 8 ng/ul poly(dA-dT):(dA-dT), 550 ng complex, 60 min, room tempe; high values mean tight binding). Details: protein: recombinant; tags: 6xHis; chain copies: 2; label: 3' end of printed strand (linker) attached to glass slide; dsDNA, one strand shown.
Sequence of MAX:MAX (p21) (P61244 other isoform, or with tags, fused parts or gaps): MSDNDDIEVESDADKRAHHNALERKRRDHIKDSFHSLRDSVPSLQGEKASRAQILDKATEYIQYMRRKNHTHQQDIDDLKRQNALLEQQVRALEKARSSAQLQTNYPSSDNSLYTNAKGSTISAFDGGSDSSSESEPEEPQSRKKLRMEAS
Summary of the method: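 For each of ~5000 unique double-stranded 12-nt sequences, spotted in triplicate on a custom Agilent glass array, binding of His-tagged human MYC:MAX or MAX:MAX dimers is reported as log2 normalized fluorescence. The dimers (550 ng, E. coli-expressed) were incubated for 60 min at room temperature in Tris-KCl buffer, pH 7.5, with NP40, BSA and poly(dA-dT) competitor. Detection used anti-MAX and secondary antibodies with a 543 nm scan.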

**Q.** How did the binding signal turn out when “CCGGCTGACCCATGGTTTTAATAGCTAAGATTACTATATCGACG” was run?
**A.** 2 log2 normalized fluorescence

**Q.** “CCGGCAAGCACGTGGTATTAATAGCTAAGATTACTATATCGACG” was tested. Which binding signal did it give?
**A.** 3.27 log2 normalized fluorescence

**Q.** Which binding signal does the source give for “CCGGCTGACAAGTTGTATTAATAGCTAAGATTACTATATCGACG” here?
**A.** -0.304 log2 normalized fluorescence

**Q.** How did the binding signal turn out when “CCGGCTCTTACGTGGTATTAATAGCTAAGATTACTATATCGACG” was run?
**A.** 0.802 log2 normalized fluorescence

**Q.** For “CCGGCTTACACGTGGTCTTAATAGCTAAGATTACTATATCGACG”, which binding signal is on record?
**A.** 3.19 log2 normalized fluorescence

**Q.** Which binding signal does the source give for “CCGGCTTAGACGTGGTATTAATAGCTAAGATTACTATATCGACG” here?
**A.** 1.04 log2 normalized fluorescence

**Q.** With “CCGGCTGACGCCTAGTATTAATAGCTAAGATTACTATATCGACG” as the sequence, how does the binding signal read?
**A.** -0.368 log2 normalized fluorescence

**Q.** “CCGGCTGACACGTGCAATTAATAGCTAAGATTACTATATCGACG” was tested. Which binding signal did it give?
**A.** 3.47 log2 normalized fluorescence

**Q.** Which binding signal does the source give for “CCGGCAGACACGTGGTGTTAATAGCTAAGATTACTATATCGACG” here?
**A.** 3.28 log2 normalized fluorescence

**Q.** “CCGGCGGACACGTGCTATTAATAGCTAAGATTACTATATCGACG” was tested. Which binding signal did it give?
**A.** 3.15 log2 normalized fluorescence

**Q.** For “CCGGCGGACACGCGGTATTAATAGCTAAGATTACTATATCGACG”, which binding signal is on record?
**A.** 3.26 log2 normalized fluorescence

**Q.** “CCGGCAGACACGCGATATTAATAGCTAAGATTACTATATCGACG” was tested. Which binding signal did it give?
**A.** 2.93 log2 normalized fluorescence

**Q.** Which binding signal does the source give for “CCGGCTGACGATCTGTATTAATAGCTAAGATTACTATATCGACG” here?
**A.** -0.62 log2 normalized fluorescence

**Q.** Which binding signal does the source give for “CCGGCTGCCATGTGGTTTTAATAGCTAAGATTACTATATCGACG” here?
**A.** 3.15 log2 normalized fluorescence

**Q.** Which binding signal does the source give for “CCGGCTGAAGTTATGTATTAATAGCTAAGATTACTATATCGACG” here?
**A.** -0.594 log2 normalized fluorescence

**Q.** For “CCGGCTGACGCGTGGTTTTAATAGCTAAGATTACTATATCGACG”, which binding signal is on record?
**A.** 3.21 log2 normalized fluorescence

**Q.** With “CCGGCCGACACGTGTTATTAATAGCTAAGATTACTATATCGACG” as the sequence, how does the binding signal read?
**A.** 3.4 log2 normalized fluorescence

**Q.** With “CCGGCAGACACGTGGTATTAATAGCTAAGATTACTATATCGACG” as the sequence, how does the binding signal read?
**A.** 3.08 log2 normalized fluorescence

**Q.** “CCGGCGCGCACGTGGTATTAATAGCTAAGATTACTATATCGACG” was tested. Which binding signal did it give?
**A.** 3.39 log2 normalized fluorescence

**Q.** “CCGGCTCTCACGTGGTCTTAATAGCTAAGATTACTATATCGACG” was tested. Which binding signal did it give?
**A.** 3.06 log2 normalized fluorescence

**Q.** “CCGGCTCACACCTCGTATTAATAGCTAAGATTACTATATCGACG” was tested. Which binding signal did it give?
**A.** 2.28 log2 normalized fluorescence

**Q.** How did the binding signal turn out when “CCGGCTCGCACGTGGTATTAATAGCTAAGATTACTATATCGACG” was run?
**A.** 3.41 log2 normalized fluorescence

**Q.** “CCGGCTGACGTGTGGTTTTAATAGCTAAGATTACTATATCGACG” was tested. Which binding signal did it give?
**A.** 1.65 log2 normalized fluorescence

**Q.** Which binding signal does the source give for “CCGGCTGAGGTCTTGTATTAATAGCTAAGATTACTATATCGACG” here?
**A.** -0.72 log2 normalized fluorescence

**Q.** For “CCGGCTGACACGTTGGATTAATAGCTAAGATTACTATATCGACG”, which binding signal is on record?
**A.** 3.03 log2 normalized fluorescence

**Q.** For “CCGGCTGACGTACAGTATTAATAGCTAAGATTACTATATCGACG”, which binding signal is on record?
**A.** -0.0346 log2 normalized fluorescence

**Q.** “CCGGCTGGCACGTGGTGTTAATAGCTAAGATTACTATATCGACG” was tested. Which binding signal did it give?
**A.** 3.4 log2 normalized fluorescence

**Q.** With “CCGGCTGAACGTTGGTATTAATAGCTAAGATTACTATATCGACG” as the sequence, how does the binding signal read?
**A.** 0.152 log2 normalized fluorescence

**Q.** With “CCGGCCGACACGGCGTATTAATAGCTAAGATTACTATATCGACG” as the sequence, how does the binding signal read?
**A.** 0.94 log2 normalized fluorescence

**Q.** How did the binding signal turn out when “CCGGCTGAACTCGGGTATTAATAGCTAAGATTACTATATCGACG” was run?
**A.** -0.618 log2 normalized fluorescence

**Q.** For “CCGGCTGAGCACTGGTATTAATAGCTAAGATTACTATATCGACG”, which binding signal is on record?
**A.** -0.181 log2 normalized fluorescence

**Q.** With “CCGGCTGCCATGTGGGATTAATAGCTAAGATTACTATATCGACG” as the sequence, how does the binding signal read?
**A.** 3.34 log2 normalized fluorescence

**Q.** With “CCGGCCTACACGTGGTGTTAATAGCTAAGATTACTATATCGACG” as the sequence, how does the binding signal read?
**A.** 3.19 log2 normalized fluorescence

**Q.** How did the binding signal turn out when “CCGGCTGTCACGTGGTATTAATAGCTAAGATTACTATATCGACG” was run?
**A.** 3.12 log2 normalized fluorescence

**Q.** How did the binding signal turn out when “CCGGCTGAGACACTGTATTAATAGCTAAGATTACTATATCGACG” was run?
**A.** -0.484 log2 normalized fluorescence

**Q.** With “CCGGCCTGCACGTGGTATTAATAGCTAAGATTACTATATCGACG” as the sequence, how does the binding signal read?
**A.** 3.26 log2 normalized fluorescence

**Q.** With “CCGGCTGAGGGTTCGTATTAATAGCTAAGATTACTATATCGACG” as the sequence, how does the binding signal read?
**A.** -0.732 log2 normalized fluorescence
